In PubChem BioAssay AID2546 (National Center for Advancing Translational Sciences (NCATS), 2010):
The campaign covered roughly 310,000 compounds. About 11,000 (3.5%) were called active. Inconclusive results (about 8%) are left out. For the sample, actives were picked, then their nearest neighbours and some compounds at random. Values without a mark were called inactive. Calls come from the whole dose curve; as a rule, active = well fitted inhibition curve with a large enough effect; inconclusive = small, poorly fitted or top-dose-only effect, or effect the other way; inactive = flat fitted curve, though single readings scatter.
% is set by controls: 0 for no effect and ±100 for the full control effect; potency is the fitted concentration of half-maximal effect.

Assay: VP16 counterscreen qHTS for inhibitors of ROR gamma transcriptional activity;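 note: Gal4-VP16 expression switched on by copper sulfate through the metallothionein promoter; nearly all actives have a fitted effect of over 50% in size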
Details: Drosophila S2 Gal4-VP16 UAS-luciferase, luminescence, 20 h; series mostly up to 53.6 µM; activity, negative = inhibition: at the top concentration
For `CCN(C(=O)CN1C(=O)/C(=C/c2ccc(F)cc2)SC1=S)C1CCS(=O)(=O)C1` (configuration not stated), the “activity, negative = inhibition” value was -1.96%. With `Cc1nn(-c2ccccc2)c(Cl)c1/C=N/NC(=O)c1nn(C)cc1[N+](=O)[O-]` the “activity, negative = inhibition” value was 15.7%. In the case of `CCCCN1C(=S)NC[C@@H]1C(C)CC` (some centres not stated), the Potency is reported as 10 µM (active). For `COc1ccc(Oc2ncc3nc(C)c(=O)n(-c4ccccc4)c3n2)cc1`, the “activity, negative = inhibition” value was 4.94%. For `CC(C)[C@@H]1COC(c2cccc(C3=N[C@H](C(C)C)CO3)c2)=N1`, the “activity, negative = inhibition” value was 5.4%. For `CCN(CC)CCn1c(=S)[nH]c2ncccc2c1=O`, the “activity, negative = inhibition” value was 7.04%. For `O=[N+]([O-])c1ccc2nc(-c3ccccn3)[nH]c2c1`, the Potency was 6.31 µM (active). With `O=C(Cc1cccs1)Nc1nnc(C2CC2)s1` the “activity, negative = inhibition” value was 1.44%. For `CC(C)Nc1ccc(-n2nc3ccccc3[n+]2[O-])cc1`, the Potency was 10 µM (active). In the case of `CC(=O)N1c2ccc(S(=O)(=O)NCCC(=O)N(C)C3CCCCC3)cc2CC1C` (configuration not stated), the “activity, negative = inhibition” value is reported as 1.26%. With `Cc1cccc(N2CCN(S(=O)(=O)c3ccc(-c4cc(C)no4)s3)CC2C)c1` (configuration not stated) the “activity, negative = inhibition” value was 1.53%. With `CN(C)c1ccc(-c2nnc(-c3cccnc3)o2)cc1` the “activity, negative = inhibition” value was -28.8%. In the case of `COC(=O)c1ccc(CSc2ccc3nnc(-c4ccccc4)n3n2)o1`, the Potency is reported as 20 µM (active). For `COc1cc(/C=C(\C#N)c2nc3ccccc3[nH]2)ccc1O`, the “activity, negative = inhibition” value was 4.23%. For `O=C(NCCc1ccc(Cl)cc1)c1cccc(N2CCCC2=O)c1`, the “activity, negative = inhibition” value was 4.1%. In the case of `CCCCNC(=O)CN1C(=O)NC(Cc2ccccc2)(Cc2ccccc2)C1=O`, the “activity, negative = inhibition” value is reported as -1.76%. In the case of `CCc1ccc(N2CC(C(=O)N3CCCCCC3)CC2=O)cc1` (configuration not stated), the “activity, negative = inhibition” value is reported as 13.1%. With `NS(=O)(=O)c1cccc(NC(=O)CSc2nc3ccccc3n2-c2ccccc2)c1` the “activity, negative = inhibition” value was -0.867%. With `COc1cccc(/C=C/c2ccc3ccccc3n2)c1OC(C)=O` the Potency was 5.01 µM (active). In the case of `CN1CCN(S(=O)(=O)c2ccc(NC(=S)NC(=O)C3CC3)cc2)CC1`, the “activity, negative = inhibition” value is reported as -9.66%. In the case of `O=C(c1cc(-c2ccc(O)cc2)on1)N1CCOCC1`, the “activity, negative = inhibition” value is reported as -27.7%. For `CCCOc1ccc(CNC(=O)C2CCN(c3nn4c(=O)cc(C)nc4s3)CC2)cc1`, the “activity, negative = inhibition” value was -5.78%. In the case of `CC(=O)c1cccc(NC(=O)CN2C(=O)c3cccnc3Oc3ccc(Cl)cc32)c1`, the “activity, negative = inhibition” value is reported as 8.7%. For `O=C(NCCCn1ccnc1)Nc1ccc(Cl)cc1Cl`, the “activity, negative = inhibition” value was -7.92%. In the case of `N#CCSc1nc(-c2ccccc2)nc2ccc(F)cc12`, the “activity, negative = inhibition” value is reported as 0.836%. With `NCCCCCC(=O)N/N=C/c1ccc2nccnc2c1` the “activity, negative = inhibition” value was 4.99%. With `O=C(Nc1nc2c(F)cc(F)cc2s1)C1COc2ccccc2O1` (configuration not stated) the “activity, negative = inhibition” value was 4.29%. In the case of `COC(=O)c1cc(NC2c3ccccc3C(=O)N2c2ccc(Cl)cn2)cc(C(=O)OC)c1` (configuration not stated), the Potency is reported as 11.2 µM (active). For `CCCn1c(C(C)Nc2nc(-c3ccc(C)cc3)cs2)nc2cc(Cl)c(N3CCCCC3)cc21` (configuration not stated), the “activity, negative = inhibition” value was -9.71%. With `CN(CCOc1ccc(CC2SC(=O)NC2=O)cc1)c1ccccn1` (configuration not stated) the “activity, negative = inhibition” value was 6.05%. With `Cc1nnc(NC(=O)C(c2ccccc2)c2ccccc2)s1` the “activity, negative = inhibition” value was 7.09%. In the case of `O=C(NC1CC1)C(Cc1ccccc1)NS(=O)(=O)c1ccccc1F` (configuration not stated), the “activity, negative = inhibition” value is reported as -1.56%. For `COc1ccc(C(C[N+](=O)[O-])n2nc(C)cc2C)cc1` (configuration not stated), the Potency was 10 µM (active). For `COc1ccc(/C=N/NS(=O)(=O)c2ccc(NC(C)=O)cc2)cc1`, the “activity, negative = inhibition” value was 2.73%. For `Cc1nnc2n1N=C(c1ccccc1)CS2`, the “activity, negative = inhibition” value was 3.4%. With `Cc1cc(C)n(-c2nc(SCC(=O)N3CCCC3)c3c4c(sc3n2)CCCC4)n1` the Potency was 10 µM (active). For `Cc1ccc(C2=C/C(=C\c3cccnc3)C(=O)O2)cc1`, the “activity, negative = inhibition” value was -8.91%. For `COc1ccc(NS(=O)(=O)c2ccc(Oc3c(C#N)cccc3C#N)cc2)cc1`, the Potency was 3.98 µM (active). For `CCC(=O)c1ccc(OC(=O)/C=C/c2cc(OC)c(OC)c(OC)c2)cc1`, the “activity, negative = inhibition” value was -0.143%. In the case of `CC1CC(=O)Nc2ccccc2N1S(=O)(=O)c1cccs1` (configuration not stated), the “activity, negative = inhibition” value is reported as 4.46%. In the case of `Oc1ccc(Br)cc1/C=N/Nc1ccccn1`, the Potency is reported as 10 µM (active). For `CCC(=O)Nc1ccc2nc(C)n(Cc3ccccc3Cl)c(=O)c2c1`, the “activity, negative = inhibition” value was 5.2%. For `CCCCNC(=O)c1cn(CC)c2cc(N3CCN(C(=O)c4ccco4)CC3)c(F)cc2c1=O`, the “activity, negative = inhibition” value was 2.5%. In the case of `S=C(NN=C1CCN(Cc2ccccc2)CC1)NC1CCCCC1`, the “activity, negative = inhibition” value is reported as -1.84%. For `O=C(NCCc1ccc(Cl)cc1Cl)c1cc([N+](=O)[O-])c[nH]c1=O`, the “activity, negative = inhibition” value was 2.24%. In the case of `COc1ccc(OC)c(C(=O)CSc2nnc(-c3cccs3)o2)c1`, the Potency is reported as 15.8 µM (active). For `COc1cc2c(C(=O)O)c(C)n(C)c2c2ccccc12`, the “activity, negative = inhibition” value was -1.23%. With `Cc1ccc(-c2noc(C3CCCN(C(=O)c4cccc(Cl)c4)C3)n2)o1` (configuration not stated) the “activity, negative = inhibition” value was 4%. In the case of `COc1ccc(NC(=O)CCCC(=O)c2ccccc2)cc1`, the “activity, negative = inhibition” value is reported as 5.32%. For `CC1CCN(C(=O)CCNC(=O)c2ccccc2)CC1`, the “activity, negative = inhibition” value was -3.13%. In the case of `CCOC(=O)c1ccc(NC(=O)c2cccnc2)cc1`, the “activity, negative = inhibition” value is reported as 3.63%. In the case of `CN(Cc1ccccc1)C(=O)CSc1nc2ccccc2[nH]1`, the “activity, negative = inhibition” value is reported as -4.72%.
